The source of these data is PubChem BioAssay (NCI).

This is part of a sample that, as a whole, favours compounds with a hit. Of some 83,000 tested, about 20% had one in any assay.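 Single-concentration screen, 48 h exposure, 96-well plates. Endpoint: percent growth. Below 10 = active.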 Unmarked numbers belong to inactive results. Calls of active or inactive are those of the source.

Holding throughout (test): NCI-60 one-dose screen, 48 h (100 = growth as untreated, 0 = no growth, -100 = all killed)
One experiment concerns K-562 leukemia. As to conditions: 10 µM unless noted.
The next experiment relates to SF-295 CNS. As to conditions: 10 µM unless noted.
The next experiment concerns SF-539 CNS. The conditions noted are these: 10 µM unless noted.
The test system of a further experiment is HCT-15 colon. The conditions noted are these: 10 µM.
A further experiment relates to HT29 colon. The conditions noted are these: 10 µM unless noted.
The subject of a further experiment is SNB-75 CNS. As to conditions: 10 µM unless noted.
The next experiment relates to PC-3 prostate. As to conditions: 10 µM unless noted.
For another experiment, the system named is SK-MEL-5 melanoma. The conditions noted are these: 10 µM unless noted.
Another experiment deals with SK-MEL-2 melanoma. The conditions noted are these: 10 µM unless noted.
In another experiment the test system is ACHN renal. As to conditions: 10 µM unless noted.
A further experiment concerns A498 renal. As to conditions: 10 µM unless noted.
The next experiment relates to HL-60(TB) leukemia. The conditions noted are these: 10 µM unless noted.
The test system of the next experiment is OVCAR-8 ovarian. As to conditions: 10 µM unless noted.
The subject of a further experiment is OVCAR-4 ovarian. The conditions noted are these: 10 µM unless noted.
The next experiment concerns IGROV1 ovarian. As to conditions: 10 µM.
The next experiment concerns HS 578T breast. As to conditions: 10 µM unless noted.
The test system of the next experiment is T-47D breast. As to conditions: 10 µM unless noted.
The subject of another experiment is HCC-2998 colon. The conditions noted are these: 10 µM unless noted.
In a further experiment the test system is A549/ATCC NSCLC. The conditions noted are these: 10 µM unless noted.
The next experiment has as its system UACC-257 melanoma. The conditions noted are these: 10 µM unless noted.

`O=c1cc[nH]c(=O)o1`: the growth with K-562 leukemia was 105%; in the experiment on SF-295 CNS, 101%; in the experiment on SF-539 CNS, 104%; in the experiment with HCT-15 colon, 104%; in the experiment with HT29 colon, 95.9%; in the experiment on SNB-75 CNS, 84.7%. Besides, the growth in the experiment with PC-3 prostate was 98%; in the experiment with SK-MEL-5 melanoma it was 105%; with SK-MEL-2 melanoma, 93.3%; in the experiment on ACHN renal, 115%; in the experiment with A498 renal, 114%; with HL-60(TB) leukemia, 80.2%. The growth with OVCAR-8 ovarian was 96.6%; in the experiment with OVCAR-4 ovarian, 104%; in the experiment on IGROV1 ovarian, 104%; in the experiment on HS 578T breast, 120%; in the experiment with T-47D breast it was 96.3%; with HCC-2998 colon it was 116%.
Take `Nc1ccc([N+](=O)[O-])c2c1Oc1ccccc1O2`: the growth with A549/ATCC NSCLC is 93.8%; in the experiment on K-562 leukemia it was 113%; with SF-295 CNS, 85.1%; with SF-539 CNS, 89.7%; in the experiment on UACC-257 melanoma, 101%; in the experiment with HCT-15 colon it was 87.8%. For the same compound, the growth is 103% in the experiment on HT29 colon; 82.8% in the experiment on SNB-75 CNS; 101% in the experiment with PC-3 prostate; 96.7% with SK-MEL-5 melanoma; 102% with SK-MEL-2 melanoma; 108% in the experiment on ACHN renal. For the same compound, the growth in the experiment on A498 renal was 72.9%; in the experiment on HL-60(TB) leukemia, -17.4% (active); in the experiment on OVCAR-8 ovarian it was 92.9%; in the experiment on OVCAR-4 ovarian, 94.5%; with IGROV1 ovarian, 28%; in the experiment with HS 578T breast, 100%. Besides, the growth is 72.7% in the experiment on T-47D breast and 108% in the experiment on HCC-2998 colon.
With `ClCCN(CCCl)c1nc(Cl)c(C2CC(c3ccc(Cl)cc3)=NN2c2cc(Cl)cc(Cl)c2)s1` (stereo unspecified), the growth was 97.7% in the experiment on A549/ATCC NSCLC; 91.7% in the experiment on K-562 leukemia; 101% in the experiment with SF-295 CNS; 118% with SF-539 CNS; 94.4% in the experiment with UACC-257 melanoma; 105% in the experiment on HCT-15 colon. Moreover, the growth was 94.4% with HT29 colon; 97.7% in the experiment on SNB-75 CNS; 93.6% in the experiment with PC-3 prostate; 115% with SK-MEL-5 melanoma; 96.3% in the experiment on SK-MEL-2 melanoma; 106% in the experiment on ACHN renal. Moreover, the growth in the experiment on A498 renal was 101%; in the experiment on HL-60(TB) leukemia, 104%; in the experiment with OVCAR-8 ovarian it was 99.1%; in the experiment on OVCAR-4 ovarian, 99.7%; in the experiment with IGROV1 ovarian, 102%; in the experiment with HS 578T breast, 89.7%. Also, the growth was 98.8% with T-47D breast and 109% in the experiment on HCC-2998 colon.
`CN1CCN(C(=O)COc2ccc(/C=C3\CC4C5CC=C6CC(Cl)CCC6(C)C5CCC4(C)C3=O)cc2)CC1` (stereo unspecified): the growth with A549/ATCC NSCLC was 65%; with K-562 leukemia, 18.3%; in the experiment with SF-295 CNS, 82.8%; in the experiment with SF-539 CNS, 93.6%; in the experiment with UACC-257 melanoma, 38.8%; with HCT-15 colon, 54.4%. Besides, the growth with HT29 colon is -9.75% (active); in the experiment on SNB-75 CNS it was 86.8%; with PC-3 prostate, 71.3%; with SK-MEL-5 melanoma it was 80.4%; in the experiment with SK-MEL-2 melanoma, 89.8%; with ACHN renal it was 80.1%. Further, the growth with A498 renal was 75.3%; with HL-60(TB) leukemia, 38.3%; with OVCAR-8 ovarian, 78.9%; with OVCAR-4 ovarian it was 70.7%; in the experiment on IGROV1 ovarian it was 86.6%; in the experiment with T-47D breast it was 71.2%. Moreover, the growth with HCC-2998 colon was 90.6%.
On to `O=C(CCl)NCNC(=O)CCl`, for which the growth was 93.2% with A549/ATCC NSCLC; 98.9% with K-562 leukemia; 56.5% in the experiment with SF-295 CNS; 101% in the experiment with SF-539 CNS; 76.5% in the experiment with UACC-257 melanoma; 91.4% in the experiment on HCT-15 colon. In addition, the growth is 105% with HT29 colon; 85.9% in the experiment on SNB-75 CNS; 86.4% in the experiment on PC-3 prostate; 92.7% with SK-MEL-5 melanoma; 90.4% with SK-MEL-2 melanoma; 94.5% in the experiment on ACHN renal. Further, the growth in the experiment with A498 renal is 109%; in the experiment with HL-60(TB) leukemia, 102%; in the experiment on OVCAR-8 ovarian it was 92.4%; in the experiment on OVCAR-4 ovarian, 77.4%; in the experiment on IGROV1 ovarian it was 74.4%; in the experiment with HS 578T breast, 96.8%. For the same compound, the growth is 92.6% in the experiment with T-47D breast and 111% in the experiment with HCC-2998 colon.
For the compound `O=C(CC1(O)C(=O)Nc2ccc(F)cc21)c1ccc(C(=O)NCC2CCC3(CC2)OOC2(CCCCC2)OO3)cc1` (stereo unspecified), the growth was -66.5% (active) in the experiment on A549/ATCC NSCLC; 14.9% with K-562 leukemia; 79.3% with SF-295 CNS; 7.74% (active) in the experiment on SF-539 CNS; 70.4% with UACC-257 melanoma; 74.1% in the experiment with HCT-15 colon. In addition, the growth was 69.8% with SNB-75 CNS; 44.2% in the experiment on PC-3 prostate; -25.2% (active) in the experiment with ACHN renal; 65% with A498 renal; -64.2% (active) in the experiment with HL-60(TB) leukemia; 19.7% in the experiment on OVCAR-8 ovarian. The growth is 65.6% in the experiment with OVCAR-4 ovarian; 3.82% (active) in the experiment with IGROV1 ovarian; 73.8% with HS 578T breast; 29.6% with T-47D breast; 113% with HCC-2998 colon.
In the case of `O=C(O)c1cccc(CCl)c1`, the growth is 96% in the experiment on A549/ATCC NSCLC; 101% in the experiment with K-562 leukemia; 94.3% with SF-539 CNS; 94.2% in the experiment with UACC-257 melanoma; 93% in the experiment with HCT-15 colon; 102% with HT29 colon. The growth in the experiment with SNB-75 CNS is 87.2%; in the experiment on PC-3 prostate, 102%; in the experiment with SK-MEL-5 melanoma, 113%; in the experiment on SK-MEL-2 melanoma, 103%; in the experiment on ACHN renal, 100%; with A498 renal, 117%. Besides, the growth with HL-60(TB) leukemia is 93.4%; with OVCAR-8 ovarian it was 96.5%; in the experiment on OVCAR-4 ovarian, 105%; with T-47D breast, 96.3%; in the experiment on HCC-2998 colon, 112%.
For the compound `CC(=O)N1N=C(c2ccccc2)CC1c1sc(N(CCCl)CCCl)nc1Cl` (stereo unspecified), the growth in the experiment on A549/ATCC NSCLC is 86.3%; in the experiment on K-562 leukemia it was 80%; in the experiment with SF-295 CNS it was 92.5%; in the experiment with SF-539 CNS, 106%; in the experiment with UACC-257 melanoma, 92.2%; in the experiment with HCT-15 colon, 94.8%. The growth was 93.9% in the experiment on HT29 colon; 83.1% in the experiment with SNB-75 CNS; 88.1% in the experiment on PC-3 prostate; 99.1% in the experiment on SK-MEL-5 melanoma; 87.1% with SK-MEL-2 melanoma; 99.2% with ACHN renal. The growth in the experiment with A498 renal is 97.5%; in the experiment on HL-60(TB) leukemia it was 98%; with OVCAR-8 ovarian it was 95.8%; in the experiment on OVCAR-4 ovarian, 101%; in the experiment on IGROV1 ovarian it was 101%; with HS 578T breast, 88%. For the same compound, the growth is 82.3% with T-47D breast and 96.4% with HCC-2998 colon.
For the compound `O=CC(Br)C(Br)c1ccccc1` (stereo unspecified), the growth in the experiment with A549/ATCC NSCLC is 97.6%; in the experiment with K-562 leukemia, 41.2%; in the experiment on SF-295 CNS, 97.9%; in the experiment on SF-539 CNS it was 94%; in the experiment with UACC-257 melanoma, 93.8%; in the experiment on HCT-15 colon, 78.1%. Further, the growth is 71.4% in the experiment on HT29 colon; 92.6% in the experiment on SNB-75 CNS; 94.7% in the experiment on PC-3 prostate; 89.9% in the experiment with SK-MEL-5 melanoma; 112% in the experiment with SK-MEL-2 melanoma; 86.2% in the experiment with ACHN renal. Besides, the growth in the experiment on A498 renal is 102%; in the experiment with HL-60(TB) leukemia, 26.3%; with OVCAR-8 ovarian, 85.6%; in the experiment on OVCAR-4 ovarian, 104%; in the experiment on IGROV1 ovarian it was 74.8%; in the experiment with HS 578T breast it was 97.2%. The results for the growth in the experiment with T-47D breast and in the experiment with HCC-2998 colon were 37.2% and 106%, respectively.
